Screening data deposited in PubChem BioAssay by National Center for Advancing Translational Sciences (NCATS).
TDP1 cell CPT = qHTS for Inhibitors of human tyrosyl-DNA phosphodiesterase 1 (TDP1): qHTS in cells in presence of CPT | chicken DT40 Tdp1-/-;hTDP1 cells + 20 nM CPT, ATP luminescence, 48 h | Potency, µM (titrated, usually from 46.2 µM), inactives show top-dose activity change, negative = growth inhibition, actives largely listed as inhibitors | 420,000 compounds, 12% hits; further: potency means the concentration at half of the fitted maximal effect; nearly all actives have a fitted effect of over 55% in size
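Chicken DT40 Tdp1-/- cells stably complemented with human TDP1 were seeded at 400 cells/well in medium containing 20 nM camptothecin, exposed to pin-transferred compounds, and grown at 37 °C for at least 48 hr. Viability was read as ATP luminescence.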
DT40 TDP1 no CPT = qHTS for Inhibitors of human tyrosyl-DNA phosphodiesterase 1 (TDP1): qHTS in cells in absence of CPT; DT40 Tdp1-/- hTDP1 cells, no CPT, ATP luminescence, 48 h; Potency, µM (highest dose often 46.2 µM), for the others: at the highest dose activity change, negative = growth inhibition, actives largely listed as inhibitors; 420,000 compounds, 15% hits; further: potency means the concentration at half of the fitted maximal effect; nearly all actives have a fitted effect of over 55% in size
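DT40 Tdp1-/-;hTDP1 cells, no CPT (DMSO vehicle only), 400 cells/well; compounds pin-transferred; ≥48 hr, 37 °C; CellTiter-Glo 30 min RT dark, luminescence read.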
ELG1 repair inh = qHTS screen for small molecules that inhibit ELG1-dependent DNA repair in human embryonic kidney (HEK293T) cells expressing luciferase-tagged ELG1; 330,000 compounds, 2.3% hits; HEK293T ELG1-luciferase reporter, luminescence, 16 h; DNA damage induced by 5-fluorouridine; Potency, µM (doses to about 46.1 µM), without a hit: at the highest dose activity change, negative = inhibition, usual class: inhibitors; further: potency means the concentration at half of the fitted maximal effect; nearly all actives have a fitted effect of over 55% in size
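Reporter activity after DNA damage by 5-fluorouridine is monitored. Compound-treated cells incubate 16 hr at 37 °C, then ONE-Glo is added for 30 min before luminescence reading.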
IL1B secr inh = qHTS for Inhibitors of Inflammasome Signaling: IL-1-beta AlphaLISA Primary Screen. THP-1 LPS/ATP IL-1B secretion, AlphaLISA, 16 h; hits give low values. activity change, % at 57.5 µM. 360,000 compounds, 4.7% hits. AID 743279, 2014; in the data active means activity change below about -50%; inconclusive means mostly about -30% to -49%
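THP-1 cells pretreated 1 hr with compounds (up to 57.5 uM final), then stimulated with LPS (250 ng/mL final) plus ATP (1.25 mM final); secreted IL-1B measured by AlphaLISA after 16 hr, decreased signal indicating inhibition.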
Gal4-VP16 FLuc = VP16 counterscreen qHTS for inhibitors of ROR gamma transcriptional activity. Drosophila S2 Gal4-VP16 UAS-luciferase, luminescence, 20 h. Potency, µM (doses to about 53.6 µM), for the others: top-dose activity, negative = inhibition, actives largely listed as inhibitors. 310,000 compounds, 3.5% hits;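 further: Gal4-VP16 expression switched on by copper sulfate through the metallothionein promoter; potency means the concentration at half of the fitted maximal effect; nearly all actives have a fitted effect of over 50% in size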
RORg inh = qHTS for inhibitors of ROR gamma transcriptional activity. Nuclear receptor ROR-gamma (Mus musculus), P51450. Drosophila S2 Gal4-RORgamma UAS-luciferase reporter, 20 h. Potency, µM (highest dose often 53.6 µM), for the others: at the top dose activity change, negative = inhibition, actives largely listed as inhibitors. 310,000 compounds, 5.4% hits; further: potency means the concentration at half of the fitted maximal effect; nearly all actives have a fitted effect of over 60% in size
Target sequence (P51450 whole entry, looked up, the tested form may be a part): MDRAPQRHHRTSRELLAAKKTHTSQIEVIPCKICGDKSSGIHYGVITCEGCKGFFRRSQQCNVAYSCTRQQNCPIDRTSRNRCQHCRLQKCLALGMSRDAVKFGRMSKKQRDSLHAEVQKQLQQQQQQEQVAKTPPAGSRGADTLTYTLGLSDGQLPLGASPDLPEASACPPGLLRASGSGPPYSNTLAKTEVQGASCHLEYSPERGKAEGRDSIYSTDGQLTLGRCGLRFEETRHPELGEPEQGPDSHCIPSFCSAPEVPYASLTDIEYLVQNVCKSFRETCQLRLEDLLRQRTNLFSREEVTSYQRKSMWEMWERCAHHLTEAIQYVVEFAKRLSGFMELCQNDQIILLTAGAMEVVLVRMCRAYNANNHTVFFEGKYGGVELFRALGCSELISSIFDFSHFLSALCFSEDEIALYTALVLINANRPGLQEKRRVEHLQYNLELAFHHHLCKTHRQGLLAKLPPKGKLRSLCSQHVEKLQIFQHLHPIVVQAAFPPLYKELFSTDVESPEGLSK
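Drosophila Schneider cells stably carrying a metallothionein-driven Gal4 DBD–ROR gamma fusion and a UAS-Photinus luciferase reporter were exposed to compound for 1 hr, then induced with copper sulfate (700 uM final) for 20 hr at ambient temperature before luminescence reading.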
* marks the source's active call; other numbers are inactive results; i = inactive; ? = inconclusive; . = no result shown; [ ] = remark or other dose. In the library only some 21% were active in any assay of this set; here they are far more common. Unless noted, the call rests on the fitted dose curve; in most records, active means well fitted curve in the direction sought with a large enough effect; inconclusive means small, poorly fitted or top-dose-only effect, or another doubt; inactive means no such curve, though single readings can be large; an effect the other way counts as inactive or inconclusive. On the % scale 0 is the no-effect control and ±100 the full control effect.

SMILES	TDP1 cell CPT	DT40 TDP1 no CPT	ELG1 repair inh	IL1B secr inh	Gal4-VP16 FLuc	RORg inh
O=C(NCCN1C(=O)S/C(=C\c2ccc(OC(F)F)cc2)C1=O)c1cnccn1	1.8µM*	2.1µM*	-16%	?	-17%	-5%
Cc1ccccc1NC(=O)c1sc2nc3c(cc2c1N)CN(Cc1ccccc1)CC3	?	18µM*	.	.	.	.
CN1C(=O)C(O)(CC(=O)/C=C/c2ccco2)c2ccccc21 (stereo not given)	4%	-16%	8%	-4	?	17%
CCN(CC)CCNC(=O)C(=O)NCC(c1cccnc1)N1CCN(c2ccccc2)CC1 (stereo not given)	-13%	-26%	.	.	.	.
Cc1ccc(NC(=O)Cc2ccc(Cl)cc2)cc1S(=O)(=O)N1CCCCCC1	?	?	11µM*	?	.	.
COc1ccccc1C(=O)NC(=Nc1nc2ccccc2o1)NC(=O)c1ccccc1OC	-27%	?	?	63	?	0.79µM*
N#C/C(=C\c1ccc(O)c(O)c1)C(=O)NCCc1ccccc1	?	?	-11%	34	.	.
O=C(NCc1ccco1)c1ccccc1Br	?	?	18%	-6	-2%	16%
CCCOc1ccccc1C(=O)N1CCCCC1CCN1CCCCC1 (stereo not given)	-5%	-5%	.	.	.	.
CCOc1ccccc1CNC(=O)C1CCN(c2nn3cc(-c4ccc(F)cc4)nc3s2)CC1	-21%	-19%	.	.	.	.
Cc1cc(C)cc(NS(=O)(=O)c2ccc3[nH]cc(C(=O)NC4CCCCC4)c(=O)c3c2)c1	23µM*	16µM*	.	.	.	.
Cc1ccccc1OCCN1CCC(Cc2ccccc2)CC1	?	21µM*	8%	-10	0%	-20%
CC(=O)Nc1ccc(S(=O)(=O)NC2=C(N3CCN(c4ccc(F)cc4)CC3)C(=O)c3ccccc3C2=O)cc1	10µM*	16µM*	8.2µM*	-7	-10%	-40%
CCOc1ccccc1N(C)C(=O)Cn1nc(Cc2ccncc2)c2ccccc2c1=O	-17%	?	.	.	.	.
NC(=O)c1ccc(NCC2COc3ccccc3O2)c([N+](=O)[O-])c1 (stereo not given)	-25%	?	-7%	-10	?	?
Cc1cc(C)nc(N/N=C/C(Cl)=C/c2ccccc2)n1	?	-23%	?	-51*	?	-6%
CC(=O)c1ccc(NC(=O)CSc2nc(Nc3ccccc3)nc(N3CCOCC3)n2)cc1	?	?	5.8µM*	i	-11%	14%
O=C(NCCCN1CCOCC1)c1ccc(N2CCOCC2)c([N+](=O)[O-])c1	1%	4%	8%	4	-9%	-16%
CCc1nnc(NC(=O)c2csc3c2CCC(C)C3)s1 (stereo not given)	.	.	?	.	13%	-3%
CCN1CCN(Cc2ccc(NC(=O)c3cc(NC(=O)c4cncc(-c5ccc(C#N)cc5)c4)cc(OC)c3)cc2C(F)(F)F)CC1	2.3µM*	2.6µM*	26%	-59*	3.5µM*	2.8µM*
FC(F)(F)c1cc(-c2cccs2)nc2cc(-c3ccccc3)nn12	-25%	-17%	15%	4	10%	14%
Cc1cc2nccc(C)c2cc1C	3%	-3%	.	.	.	.
O=C(Nc1nccs1)c1ccc(F)c(S(=O)(=O)N2CCOCC2)c1	12%	-12%	-29%	i	-24%	-29%
COCCC(=O)N1CCC(Oc2ccc(C(=O)NCCC3=CCCCC3)cc2)CC1	16µM*	?	-14%	2	-6%	7%
CN(C)C(=O)CSc1nnc(Cc2ccccc2)n1CC1CCCO1 (stereo not given)	0%	-18%	6%	7	-2%	24%
SMILES	TDP1 cell CPT	DT40 TDP1 no CPT	ELG1 repair inh	IL1B secr inh	Gal4-VP16 FLuc	RORg inh
CCc1ccc(S(=O)(=O)Nc2cccc(-c3ccc4nnc(C)n4n3)c2)s1	23µM*	16µM*	0%	49	.	.
O=C(NC(=S)NC1CCCCCC1)c1cncc(Br)c1	6%	-27%	?	0	6.3µM*	3.5µM*
O=C(CCCC(=O)Nc1cccc(Br)c1)N/N=C/c1cc([N+](=O)[O-])ccc1O	5.8µM*	5.2µM*	15µM*	46	10µM*	?
COc1ccc(NC(=O)COC(=O)CNC(=O)COc2ccccc2)cc1OC	-16%	?	10%	0	.	.
COc1ccc(NC(=O)CSC2=Nc3ccccc3C3=NC(CC(=O)NCc4ccc(F)cc4)C(=O)N23)cc1 (stereo not given)	-7%	-15%	.	.	.	.
C=C(C)CN(CC)C(=O)CN1C(=O)NC2(CCCc3ccccc32)C1=O (stereo not given)	-2%	1%	0%	31	-10%	-5%
CC(C)C[C@H](NC(=O)c1[nH]cnc1C(=O)N[C@@H](C)C(=O)OC(C)(C)C)C(=O)OCc1ccccc1	?	16µM*	-14%	-16	?	16µM*
CCCCCCCC(=O)N/N=C(\C)c1ccc(O)cc1O	?	?	?	31	11µM*	7.1µM*
Fc1ccc(C2=CC(c3ccc(F)cc3)n3c(nc4ccccc43)N2)cc1 (stereo not given)	15µM*	5.2µM*	.	.	.	.
CCC1CCCCN1CCCNC(=O)c1ccc(/C=C2/Sc3ccccc3NC2=O)cc1 (stereo not given)	?	3.7µM*	-5%	-2	?	?
Cc1ccc(S(=O)(=O)N2C[C@@H]3[C@H]4CC[C@H](C4)[C@@H]3[C@@H](C)[C@H]2c2ccco2)cc1	15µM*	15µM*	-7%	45	.	.
COCCCNC(=O)CSc1nc(-c2ccc(OC)c(OC)c2)[nH]c1-c1ccc(F)cc1	0%	-7%	.	.	.	.
Cc1ccc(NC(=O)c2c(C)oc3ncnc(N4CCCCC4)c23)c(C)c1	18µM*	?	.	.	.	.
COc1ccc(NC(=O)Nc2cccc3c2O[C@H](CN(C)S(=O)(=O)c2ccccc2)[C@@H](C)CN([C@H](C)CO)C3=O)cc1	18µM*	?	-17%	-17	.	.
CC(C)c1ccccc1-n1c(SCC(=O)N2CCc3ccccc3C2)nc2ccccc2c1=O	?	23µM*	26µM*	?	-15%	26%
COCCn1c(Cc2ccccc2)nnc1SCC(=O)NC(C)C	-6%	-14%	13%	2	4%	-10%
N/C(Cc1ccc([N+](=O)[O-])cc1)=N\OC(=O)C(c1ccccc1)c1ccccc1	?	-27%	0%	?	10µM*	?
Cc1cccc(N2CCN(c3nc4ccc(Cl)cc4n4cnnc34)CC2)c1C	21µM*	?	-1%	22	?	-1%
OC(COc1ccccc1)CN1CCN(C(c2ccccc2)c2ccccc2)CC1 (stereo not given)	?	?	?	?	-27%	-41%
